From PubChem BioAssay
Compounds with a hit are over-represented: about 4.1% of the library has one in this group of screens.
hgDAF12 agonist – activates the H. glycines DAF-12 receptor ligand-binding domain; AID 687014; HEK293 GAL4-hgDAF12 UAS-luciferase reporter, agonist luminescence; normalized to butyrate control; 1.8% of 370,000 active; activation, % at 6.8 µM;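 active = activation above a cutoff set at the mean of all screened compounds plus 3 SD, cut at about 10% in these data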;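 also: 0% = DMSO wells and 100% = sodium butyrate wells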
DAX1 inh-1 – NR0B1 (DAX1) inhibition | P51843 | HEK293 Gal4-DAX1 luciferase reporter, luminescence | inhibition, % at 6.75 µM | 0.99% of 340,000 active;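 active = inhibition above the mean over all tested compounds plus 3 SD, cut at about 4.2% in these data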;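 also: 0% = DAX1-transfected cells with DMSO and 100% = empty-vector control cells with DMSO; inhibition shows as a rise in luminescence from relieved DAX1 repression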
hcDAF12 agonist – activators of H. contortus DAF-12 nuclear receptor. activation, % at 6.8 µM. AID 652067. HEK293 hcDAF-12 lit1-tk-luc reporter, luminescence; 0% DMSO, 100% Δ7-dafachronic acid. 1.4% of 370,000 active;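 active = activation above the mean of all tested compounds plus 3 SD, cut at about 5.5% in these data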;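 also: 100% = response to 3 µM Δ7-dafachronic acid high control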
ssDAF-12 act – activators of S. stercoralis DAF-12 nuclear receptor; HEK293 ssDAF-12/GRIP1 lit1-tk-luc reporter, luminescence; % of 3 µM dafachronic acid response; activation, % at 6.8 µM; 1% of 370,000 active; AID 652126;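 active = activation above the mean over all tested compounds plus 3 SD, cut at about 0.9% in these data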;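 also: 0% = DMSO-only wells and 100% = 3 µM delta7-dafachronic acid wells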
DAX1 inh-2 – blocks DAX1 repression of SF-1 activated StAR promoter. HEK293T StAR-luciferase reporter, SF-1/DAX-1 repression relief. inhibition, % at 6.8 µM. 1.1% of 370,000 active;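 active = inhibition above the mean over all tested compounds plus 3 SD, cut at about 3.6% in these data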;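 also: 0% = DAX-1 cells with DMSO and 100% = cells lacking DAX-1 with DMSO; higher inhibition means more luminescence from relief of DAX-1 repression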
DAX1 conf – NR0B1 (human) inhibition, confirmation. 87% of 2,400 active. shares compounds with DAX1 inh-2. AID 652134. inhibition, % at 6.8 µM. HEK293T StAR-promoter luciferase reporter, SF-1/DAX-1 repression;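 active = inhibition above the average of every tested compound plus 3 SD, cut at about 3.8% in these data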;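 also: 0% = DAX-1 cells with DMSO and 100% = no DAX-1 control cells with DMSO; active compounds raise luminescence by relieving repression of the StAR reporter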
Target sequence (P51843 whole entry, looked up): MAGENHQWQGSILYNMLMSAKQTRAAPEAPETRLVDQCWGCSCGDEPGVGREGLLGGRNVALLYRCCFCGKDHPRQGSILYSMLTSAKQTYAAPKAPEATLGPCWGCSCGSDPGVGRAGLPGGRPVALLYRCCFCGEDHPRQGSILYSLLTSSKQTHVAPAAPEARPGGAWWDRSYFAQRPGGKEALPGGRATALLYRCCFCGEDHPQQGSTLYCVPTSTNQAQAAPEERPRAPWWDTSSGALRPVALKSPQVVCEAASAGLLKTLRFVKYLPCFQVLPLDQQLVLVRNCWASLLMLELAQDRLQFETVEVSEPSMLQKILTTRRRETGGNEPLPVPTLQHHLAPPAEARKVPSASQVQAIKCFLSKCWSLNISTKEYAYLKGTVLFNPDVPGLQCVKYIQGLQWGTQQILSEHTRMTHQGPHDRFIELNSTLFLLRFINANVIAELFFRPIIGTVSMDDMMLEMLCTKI
SF1 AF2mut Luc – counter-screen for DAX1 inhibitors: nonselective inhibitors with SF-1 AF2 mutant; shares compounds with DAX1 inh-2; HEK293 StAR-luciferase, luminescence; inhibition, % at 6.8 µM; 78% of 2,400 active; AID 652136;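 active = inhibition above the mean of all tested compounds plus 3 SD, cut at about 3% in these data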;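 also: 0% = DAX-1 transfected cells with DMSO and 100% = cells without DAX-1 with DMSO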
Starred values were filed as active, the others as inactive; / = not tested or not shown.

SMILES	hgDAF12 agonist	DAX1 inh-1	hcDAF12 agonist	ssDAF-12 act	DAX1 inh-2	DAX1 conf	SF1 AF2mut Luc
COc1ccc2nc(NCc3ccccc3)[nH]c2c1	7	2	2	-2	-1	/	/
COc1cc(C(=O)NCCC(=O)NC(C)C)cc(OC)c1OC	4	0	-2	-1	5.3*	0	-2
Cc1cc(C)cc(C(=O)Nc2ccc(N3CCCC3)cc2)c1	12*	1	3	0	4.5*	13*	5.8*
CCCC/C=C1/C(c2ccccc2)N(Cc2ccc(OC)cc2OC)C2=NC(c3ccccc3)CC(=O)N21 (stereo unspecified)	5	/	-1	-2	/	/	/
O=C(COC(=O)c1ccc(O)cc1O)c1ccc(Cl)cc1	6	1	2	-1	5.8*	5.4*	3
COc1ccccc1OCC(=O)Nc1ccc2c(c1)OCO2	2	-1	-1	-1	1	/	/
CCN1CCSc2ccc(C(=O)NCc3cccc(F)c3)cc21	3	0	-2	-1	0	/	/
CC1(C)CC(=O)C([N+](=O)[O-])=C(NCCCC(=O)O)C1	-1	4.5*	1	-1	0	/	/
COC(=O)[C@]12CCCCC=C1N(Cc1ccc(OC)cc1)C(=O)[C@@H]2CC(=O)NCc1ccc(OC)c(OC)c1	-1	/	-4	0	-1	/	/
Cc1cs/c(=N/C(=S)Nc2ccccc2)n1C	13*	3	2	0.9*	5.6*	12*	5.8*
COc1ccc2oc(C(=O)Nc3ccc(C)cn3)c(C)c2c1	11*	3	4	0	5.0*	10*	6.6*
COc1cc(/C=C(\C#N)C(=O)Nc2ccccc2F)ccc1OCCN1CCOCC1	4	0	3	-1	4.5*	5.0*	2
COc1ccc2oc(C(=O)NCCC(C)C)c(C)c2c1	9	2	5	0	6.1*	14*	6.2*
O=C(NCCc1ccccn1)c1ccc(OC2CCN(CCc3ccccc3)CC2)cc1	12*	1	3	0	5.8*	9.1*	4.1*
COc1ccc(NC(=O)COC(=O)c2cc(C)oc2C)c([N+](=O)[O-])c1	-1	0	-1	-1	4.6*	-2	-2
O=C(Nc1nnc(-c2ccccc2Cl)o1)c1ccco1	10	0	4	-1	0	/	/
O=C(NCCc1ccccc1)OCc1cn(Cc2cccc(F)c2F)nn1	1	/	0	0	0	/	/
C[C@H](O)[C@@H]1CN2CCc3c([nH]c4cccc(-c5ccc6c(c5)OCO6)c34)[C@@H]2C[C@@H]1N(C)C(=O)c1ccco1	0	/	-3	-1	0	/	/
O=C(NC(=S)Nc1ccc(O)cc1)C1CCCC1	4	1	3	-1	0	/	/
Cc1c(C(=O)OCC(C)C)[nH]c2c1C(=O)CC(c1ccco1)C2 (stereo unspecified)	-5	-2	-2	-1	6.3*	9.0*	-8
Cc1nc2cc(NC(=O)c3ccco3)ccc2n1C	12*	0	2	0	7.7*	11*	7.4*
COC(=O)C1CCN(C(=O)COC(=O)/C=C/c2ccc(O)c(OC)c2)CC1	-2	0	1	0	8.5*	0	-1
O=C(O)CSc1c[nH]c2ccccc12	7	1	4	0	0	/	/
Cc1ccc2nc(-c3cccc(Br)c3)c(Cc3ccccn3)n2c1	8	/	2	1.1*	5.1*	7.8*	5.0*
Cc1ccc2oc(C(=O)N3CCCCCC3)c(C)c2c1	10	2	4	0	5.3*	5.2*	3.5*
SMILES	hgDAF12 agonist	DAX1 inh-1	hcDAF12 agonist	ssDAF-12 act	DAX1 inh-2	DAX1 conf	SF1 AF2mut Luc
CC(C)Oc1cccc(-c2n[nH]c(=S)n2N=Cc2cccc([N+](=O)[O-])c2)c1	-3	/	-2	-1	-1	/	/
NCC12CC3CC(C1)CC(c1ccc(Br)cc1)(C3)C2	0	0	-2	-1	-1	/	/
Cc1cccc(N2CC(O)(c3cccs3)[N+]3=C2CCCC3)c1C (stereo unspecified)	-3	0	0	-2	0	/	/
N#CCC(=O)N/N=C\c1cccc(OC/C=C/c2ccccc2)c1	11*	-2	2	0	13*	14*	6.9*
Cc1ccc(Cl)cc1N1CCN(C(=O)C2CCC(=O)N(C3CCCCCC3)C2)CC1 (stereo unspecified)	-2	1	1	-1	-2	/	/
CCCn1c(/N=C/c2ccc3c(c2)OCO3)nc2ccccc21	0	0	-1	-2	0	/	/
Cc1c(/C=C/C(=O)c2cccs2)cnn1C	6	2	1	0	1	/	/
C[C@H]1[C@@H](N)CC[C@@]23CCCN2C(=O)CCC[C@@H]13	3	/	2	-1	/	/	/
CN1CCN(c2ccc(NC(=O)c3ccco3)cc2Cl)CC1	10	0	5.9*	0	15*	12*	5.2*
CCOC(=O)C1CSCCS(=O)(=O)N1Cc1cccc(F)c1 (stereo unspecified)	-2	/	-1	-1	1	/	/
CCCC(=O)Nc1ccc(-c2csc(-c3cccnc3)n2)cc1	0	-1	-2	-2	0	/	/
COc1cc2ccccc2cc1C(=O)Nc1cc(C)ccn1	12*	0	6.4*	0	5.3*	4.2*	2
COc1ccc(Cn2cc(CN3CC(N4CCN(C5CCN(C)CC5)CC4)CS3(=O)=O)nn2)cc1 (stereo unspecified)	-1	/	0	-1	7.6*	2	-1
Oc1ccc(-c2[nH]ncc2-c2ccc(Br)cc2)c(O)c1	5	6.4*	0	-1	0	/	/
Cc1ccn2cc(-c3ccc(NC(=O)c4ccco4)cc3)nc2c1	11*	0	2	0	5.0*	11*	8.6*
COc1ccc(NC(=S)NNC(=O)c2cccs2)cc1	3	1	-1	0	3	/	/
COc1ccc(NC(=O)N2CCC(N(C)CCC(C)C)CC2)cc1OC	5	/	-3	-1	0	/	/
CN1CCC(N[C@@H](Cc2c[nH]c3ccccc23)C(=O)NCC(c2ccccc2)c2ccccc2)(C(=O)NC2CCCCC2)CC1	1	/	-1	-1	/	/	/
Cc1ccc(N(C)c2nc(N)nc(N)c2N=O)cc1	1	/	0	0	0	/	/
Cc1ccccc1S(=O)(=O)/N=C(/Nc1nc2ccccc2s1)c1ccccc1	11*	0	2	0	5.5*	3.8*	4.1*
